This is a sample that favours compounds with a hit; in the whole collection about 0.97% have one here.
B2AR ag = human beta-2 adrenergic receptor agonism by FAP; response, % (no concentration beside the values); AID 504454; Am2.2-beta2AR cells, FAP receptor internalization, flow cytometry; 0.43% of 340,000 active; P07550;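 active = response above a set limit, near 3 SD of response in nonfluorescent compounds, cut at about 42% in these data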
NTR1 ag = NTR1 (human) agonism | activation, % at 20 µM | NTR1-U2OS beta-arrestin-GFP spot imaging, agonist mode | 0.17% of 330,000 active | AID 493036 | P30989;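 active = activation at or above 40% of the spot to cytoplasm intensity ratio, with at least 20 cells analyzed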;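 also: 0% = DMSO without peptide and 100% = 100 nM NTR1 peptide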
Target sequence (P30989 whole entry, looked up): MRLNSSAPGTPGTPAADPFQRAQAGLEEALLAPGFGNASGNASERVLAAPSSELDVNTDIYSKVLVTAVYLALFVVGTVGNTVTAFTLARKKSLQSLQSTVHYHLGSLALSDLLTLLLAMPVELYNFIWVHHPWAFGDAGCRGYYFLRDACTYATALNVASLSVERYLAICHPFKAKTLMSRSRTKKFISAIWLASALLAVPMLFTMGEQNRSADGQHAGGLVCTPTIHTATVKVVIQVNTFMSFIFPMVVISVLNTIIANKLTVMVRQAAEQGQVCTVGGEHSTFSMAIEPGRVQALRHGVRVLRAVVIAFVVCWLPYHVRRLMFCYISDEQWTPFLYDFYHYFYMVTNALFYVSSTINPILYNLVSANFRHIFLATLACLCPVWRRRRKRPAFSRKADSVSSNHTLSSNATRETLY
TLR9-MyD88 block = blocks human TLR9 binding to MyD88; Q9NR96+Q99836; CHO BLA complementation TLR9-MyD88, CCF4 FRET ratio; inhibition, % at 4.98 µM; 0.21% of 340,000 active; AID 504734;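 active = inhibition above the mean over all tested compounds plus 3 SD, cut at about 21% in these data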;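 also: 0% = DMSO only wells and 100% = clavulanate BLA inhibitor control wells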
TLR4 MyD88 comp = blocks binding of human TLR4 to MyD88; O00206+Q99836; HeLa CL3-4 TLR4/MyD88 BLA complementation, FRET ratio; inhibition, % at 8.4 µM; 0.18% of 200,000 active; in the data active = inhibition above about 25%;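 also: 0% = vehicle and 100% = reference inhibitor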
Bfl-1 A1 inh = inhibitors of the anti-apoptotic protein A1, read as caspase activation; MEF A1-2A-BIM cells, Caspase-Glo 3/7 luminescence, 3 h; percent of clofoctol response, vehicle zero; caspase activation, % (no concentration beside the values); 0.066% of 330,000 active;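 active = over half of replicate activation scores above 10%, or exactly half above 10 with the replicate mean above 10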
NOD2-RIPK2 inh = blocks binding of human NOD2 to RIPK2; CHO BLA complementation NOD2-RIPK2, CCF4 ratio; inhibition, % at 4.98 µM; 0.38% of 360,000 active; AID 624267; in the data active = inhibition above about 21%;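 also: 0% = vehicle only and 100% = reference blocker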
NTR1 ag conf = NTR1 (human) agonism, confirmed; shares compounds with NTR1 ag; NTR1-U2OS beta-arrestin-GFP translocation imaging; activation, % at 20 µM; 38% of 480 active; AID 504550;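 active = mean activation at 20 µM of at least 40%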;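 also: 0% = DMSO without peptide and 100% = 100 nM NTR1 peptide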
The depositor's hits bear a star; ? = inconclusive; . = no result shown.

SMILES	B2AR ag	NTR1 ag	TLR9-MyD88 block	TLR4 MyD88 comp	Bfl-1 A1 inh	NOD2-RIPK2 inh	NTR1 ag conf
CC(=O)Nc1nc2cccc([N+](=O)[O-])c2s1	4	1	-4	-7	0	-11	.
O=C(Nc1ccccn1)c1cc2cc([N+](=O)[O-])ccc2s1	17	3	-1	-1	-6	-4	.
O=C1CC(N(CCc2ccccc2)C(=S)Nc2ccccc2)C(=O)N1c1ccc(Br)cc1 (stereo not given)	13	60*	-13	18	-1	-7	23
CCN(CC)CCCNC(=O)C1CCC(CNS(=O)(=O)c2c(C)cc(C)cc2C)CC1 (stereo not given)	3	1	-6	.	1	-5	.
Cc1nn(C)c(Cl)c1CN1CCC(CO)(CCOc2ccccc2)CC1	1	1	-13	14	0	3	.
COc1cc(OC)cc(C(=O)NC(C(=O)NCCN(C)C)C23CC4CC(CC(C4)C2)C3)c1 (stereo not given)	-5	1	1	15	1	-3	.
NS(=O)(=O)c1ccc(Oc2ccc(S(N)(=O)=O)cc2)cc1	2	2	-5	15	-1	-12	.
COc1cc(NC(=O)c2ccc3c(c2)S(=O)(=O)N=C2CCCCCN23)cc(OC)c1	8	0	7	.	-1	-7	.
CN(Cc1ccccc1)C(=O)c1[nH]cnc1C(=O)N[C@@H](Cc1ccccc1)C(=O)OCc1ccccc1	7	42*	-7	-21	0	-1	2
C(=C\c1nc(N2CCCCCC2)c2ccccc2n1)/c1ccccc1	-5	42*	-7	-9	-2	-7	17
CCN(C(=O)c1ccc2c(Cl)c3c(nc2c1)CCC3)c1ccc(C)c(C)c1	-6	45*	-3	-1	.	-1	4
Cc1cccc(C(=O)Oc2ccc(/C=N/NC(=O)c3ccc(O)cc3)cc2)c1	12	53*	-11	.	-1	-4	14
COc1ccc(S(=O)(=O)Nc2ccccc2C(=O)Nc2nc(-c3ccc(F)cc3)cs2)cc1OC	29	45*	-11	-1	0	-3	7
c1ccc(CN2CCC(Nc3nc(-c4ccccc4)nc4ccccc34)CC2)cc1	19	42*	-5	-13	-2	8	42*
COc1ccc(S(=O)(=O)Oc2ccc3c(c2)O/C(=C\c2cccnc2)C3=O)cc1	10	43*	1	5	0	10	23
O=[N+]([O-])c1ccc(C2CC(c3ccccc3)=Nc3ccccc3S2)cc1 (stereo not given)	-9	62*	-5	.	-2	4	13
O=C(COC(=O)c1c2c(nc3ccccc13)/C(=C\c1cccs1)CCC2)Nc1ccccc1	13	7	-9	4	0	-7	.
CCCCCc1cc(=O)oc2c(C(CCN3CCCC3)c3ccc(N(C)C)cc3)c(OC)cc(OC)c12 (stereo not given)	35	53*	2	.	0	8	38
Cc1nc(-c2ccc(S(=O)(=O)N3CCN(CCc4ccccc4)CC3)s2)cs1	-3	1	.	.	1	-3	.
CCN(Cc1cc2ccccc2[nH]c1=O)C(=O)C(C)C	-8	1	5	-6	0	0	.
COc1cc([N+](=O)[O-])ccc1NC(=O)Nc1nc2c(s1)CCCC2	2	43*	5	4	-1	7	18
CCC(C)Sc1cccc(-c2nc3ccccn3c2NCc2ccccc2)c1 (stereo not given)	29	40*	1	.	-1	11	-4
O=[N+]([O-])c1cc(C(F)(F)F)ccc1NCCNC(=S)Nc1ccc(Cl)cc1	-2	41*	0	11	-1	-2	17
CCC(C)NC(=O)Cn1cc(S(=O)(=O)N2CCN(c3ccccc3F)CC2)c2ccccc2c1=O (stereo not given)	-3	0	3	4	1	-2	.
N#Cc1ccc(Nc2nc(-c3ccc(O)cc3O)cs2)cc1C(F)(F)F	7	41*	0	.	-1	7	70*
SMILES	B2AR ag	NTR1 ag	TLR9-MyD88 block	TLR4 MyD88 comp	Bfl-1 A1 inh	NOD2-RIPK2 inh	NTR1 ag conf
C=C(C)COc1ccc(-c2ncnc(C(F)(F)F)c2-c2ccc(OC)cc2)c(O)c1	0	5	0	.	0	-15	.
O=C(CSc1nc2nn(-c3ccccc3)c(=O)c-2c2n1CCCCC2)Nc1ccccc1[N+](=O)[O-]	-2	2	0	.	.	-4	.
CC(C)S(=O)(=O)c1csc(NC(=O)Nc2cccc([N+](=O)[O-])c2)c1Cl	-1	50*	3	.	-1	2	11
CCC/C=N/NC(=O)c1[nH]c2c([N+](=O)[O-])cccc2c1C	-2	-1	7	-5	0	1	.
COc1ccc(C(=O)n2nc(-c3ccco3)nc2N)cc1	-4	52*	16	-1	-1	-7	5
CCCNC(=O)c1ccc(COc2ccc(C)cc2)o1	-3	1	0	.	0	2	.
O=C(Nc1ccc(F)cc1F)c1ccc(-n2cncn2)nc1	2	1	-12	10	?	-4	.
FC(F)(F)c1cc(-c2ccccc2)nc(-n2cc(Cl)cn2)n1	-15	6	-8	7	0	-9	.
Cc1cc(Br)c2c(c1)/C(=C/C(=O)c1cccs1)C(=O)N2	3	63*	10	22	0	-2	41*
COc1cc(O)c(CC=C(C)C)c(O)c1C(=O)CCc1ccc(O)cc1	10	55*	12	.	-1	-3	28
Cc1cc(N/N=C/c2ccccc2O)nc(-c2ccccc2O)n1	-5	63*	-11	-16	-1	8	2
CC(C)Cn1c(O)c(/C=C2\C=NN=C2c2ccccc2)sc1=S	34	59*	0	-14	18*	-1	61*
C=C(C)COc1ccc(-c2[nH]ncc2-c2ccc(Br)cc2)c(O)c1	2	41*	0	-13	0	9	9
CC1CCN(c2ccc3c(c2)S(=O)(=O)c2cccc(C(=O)NC[C@@H]4CCCO4)c2C3=O)CC1	1	1	-1	.	-1	14	.
CCOc1ccccc1C(=O)N[C@H](C(=O)OCc1csc(CC(=O)Nc2ccc(C)cc2)n1)C(C)C	-3	12	-11	.	0	3	.
COC(=O)CNC(=O)C1Cc2ccccc2CN1S(=O)(=O)c1ccc(F)cc1 (stereo not given)	9	0	2	.	-1	-7	.
CC(C)(C)OC(=O)N[C@@H](Cc1ccccc1)c1nnc(S(=O)(=O)Cc2cccc(F)c2)o1	.	10	.	11	3	.	.
C=C(C)COc1ccc(-c2nc(N)nc(C(F)(F)F)c2-c2ccc(OC)cc2)c(O)c1	-5	41*	-13	.	0	-11	12
Oc1ccc(-c2cc(-c3ccc(O)cc3)nc(-c3ccccc3)n2)cc1	13	52*	1	.	0	8	57*
